Experimental data: PubChem BioAssay AID504915 (The Scripps Research Institute Molecular Screening Center, 2011)
The list shows a part of the results. Values without a mark were called inactive. The source made the active and inactive calls. No stated cut-off is given here; in the data, active means activation above about 17%; inactive means the rest.

target: 5-hydroxytryptamine receptor 5A (Homo sapiens) (UniProt P47898); assay: activation of human 5-HT5A receptor – cell-based, luminescence, confirmation (AID 504915); details: HTR5A agonist cell assay, at 9.3 µM, active compounds read high;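 further: 0% = cells with vehicle only and 100% = full reference agonist response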
Sequence (P47898 whole entry, looked up): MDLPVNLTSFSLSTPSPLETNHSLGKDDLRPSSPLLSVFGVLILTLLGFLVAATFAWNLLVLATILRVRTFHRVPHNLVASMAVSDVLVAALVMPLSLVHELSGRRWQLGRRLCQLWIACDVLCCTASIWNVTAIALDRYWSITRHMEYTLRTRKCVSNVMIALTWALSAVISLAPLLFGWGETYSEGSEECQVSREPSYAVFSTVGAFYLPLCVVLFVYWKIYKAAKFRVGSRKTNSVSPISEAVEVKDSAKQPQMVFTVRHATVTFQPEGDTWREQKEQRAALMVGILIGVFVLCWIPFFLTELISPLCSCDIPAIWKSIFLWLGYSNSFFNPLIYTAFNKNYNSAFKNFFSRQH

Row | SMILES | activation
1 | Cc1ccc(C(=O)N/C(=C/c2ccco2)C(=O)NCCc2c[nH]c3ccccc23)cc1C | -0.29%
2 | Cc1c(C(=O)OCC(=O)N(CCC#N)c2ccccc2)oc2c1ccc1ccccc12 | 61.4% (active)
3 | CCN(CC(=O)Nc1cccc(S(=O)(=O)N2CCCCC2)c1)Cc1ccccc1 | 1.96%
4 | CC(=O)N1CCN(c2ccccc2NC(=S)NC(=O)c2cc3ccccc3o2)CC1 | 4.36%
5 | O=C(CC(O)(C(F)(F)F)C(F)(F)F)Nc1ccc(Cl)c(Cl)c1 | -1.59%
6 | COC(=O)c1cc(S(=O)(=O)N2CCN(c3cc(C)ccc3C)CC2)c[nH]1 | 0.19%
7 | COC(=O)c1cc(C(=O)OCC(=O)Nc2cc(C)on2)cc([N+](=O)[O-])c1 | 1.23%
